Results published in ChEMBL document CHEMBL1157539, “Thousands of chemical starting points for antimalarial lead identification” (Nature, 2010).

System: Plasmodium falciparum
Assay: GSK_TCMDC: Inhibition of Plasmodium falciparum 3D7 in whole red blood cells, using parasite LDH activity as an index of growth. Test compounds present at 2uM
Type: functional

How did the Inhibition turn out when `C=CCN(c1ccc(OC)cc1)S(=O)(=O)c1ccc(Cl)c(C(=O)Nc2cccc(C#N)c2)c1` was run?
The Inhibition was 96%.

`O=C(Nc1cccc(-c2cc(-c3c(Cl)cccc3Cl)no2)c1)c1cncc(-c2cccs2)c1` was tested. Which Inhibition did it give?
Its Inhibition is 91%.

How did the Inhibition turn out when `COc1ccc(S(=O)(=O)NCCC2CCN(CCCCCNC(=O)C=Cc3ccc(Cl)c(Cl)c3)CC2)cc1` was run?
Its Inhibition is 87%.

Which Inhibition does the source give for `Nc1nccc2ccc(-c3ccsc3)cc12.O=C(O)C(F)(F)F` here?
Its Inhibition is 100%.

With `CC(=O)NCC(=O)NC1=NC(=N)N(OCc2ccc3ccccc3c2)C(C)(C)N1` as the compound, how does the Inhibition read?
Its Inhibition is 95%.

`CC(=O)Nc1ccc(OCCCN(Cc2ccccc2C(F)(F)F)c2ccc(C(F)(F)F)c(C#N)c2)c(Cl)c1` was tested. Which Inhibition did it give?
The Inhibition was 85%.

With `COc1cc(-c2ccc(-c3cnc(N)nc3OC)[nH]2)cc(OC)c1OC` as the compound, how does the Inhibition read?
The Inhibition was 100%.

`NC(=O)NC(=O)C=Cc1ccco1` was tested. Which Inhibition did it give?
Its Inhibition is 97%.

Which Inhibition does the source give for `CCCCCCNC(=O)C1Cc2c([nH]c3ccc(C)cc23)C2(CCN(CCc3ccccc3)CC2)N1` (stereo not given) here?
The Inhibition was 85%.

Which Inhibition does the source give for `CCc1cc(NC2CCN(C)CC2)nc(Nc2ccc(C)cc2)n1` here?
Its Inhibition is 95%.

How did the Inhibition turn out when `CCC(C)Oc1ccc2nc(N)nc(N)c2c1Cl` (stereo not given) was run?
The Inhibition was 96%.

`CN(C)CCN1CCN(Cc2cccc(-c3csc(-c4nc5ccccc5[nH]4)c3)c2)CC1.O=C(O)C(F)(F)F` was tested. Which Inhibition did it give?
Its Inhibition is 100%.

How did the Inhibition turn out when `Br.CC1(C)NC(N)=NC(=N)N1OCCCOc1cccc2ccccc12` was run?
The Inhibition was 95%.

With `O=[N+]([O-])c1cccc(S(=O)(=O)N2CCN(CC(O)COc3ccc(-c4ccccc4)cc3)CC2)c1` (stereo not given) as the compound, how does the Inhibition read?
The Inhibition was 94%.

With `CC(C)CCN1CCCN(Cc2cccc(NC(=O)c3ccc(-c4ccccc4)cc3)c2)CC1.O=C(O)C(F)(F)F` as the compound, how does the Inhibition read?
The Inhibition was 92%.

How did the Inhibition turn out when `CCOC(=O)c1c(C)n(-c2ccccc2)c2ccc(O)cc12` was run?
Its Inhibition is 100%.

For `O=C(/C=C/c1ccc(Cl)c(Cl)c1)NC1CCC(CN2CCC(c3nc4ccccc4n3CCCO)CC2)CC1` (stereo not given), which Inhibition is on record?
The Inhibition was 99%.

Which Inhibition does the source give for `Cc1cc(Oc2ccc(-n3ccnc3)cc2)nc(N2CCN(CCCN3CCCC3)CC2)n1.O=C(O)C(F)(F)F` here?
The Inhibition was 90%.

How did the Inhibition turn out when `O=C(O)C(F)(F)F.c1cc(CN2CCC(CCN3CCCCC3)CC2)cc(-c2csc(-c3nc4ccccc4[nH]3)c2)c1` was run?
The Inhibition was 99%.

Which Inhibition does the source give for `Cc1ccccc1C1CCN(C2CCC(NC(=O)c3ccc(-c4ccccc4)s3)CC2)CC1` (stereo not given) here?
The Inhibition was 100%.

`CCn1c(-c2nonc2N)nc2c(-c3cccc(NC(=O)Nc4ccccc4Cl)c3)ncc(OCCCN)c21.O=C(O)C(F)(F)F` was tested. Which Inhibition did it give?
Its Inhibition is 99%.

`CCCC(=O)NC(c1ccc(C)cc1)c1ccc2cccnc2c1O` (stereo not given) was tested. Which Inhibition did it give?
The Inhibition was 88%.

`O=C(O)C(F)(F)F.OCCN1CCN(Cc2cccc(-c3ccc(-c4nc5cc(C(F)(F)F)ccc5[nH]4)s3)c2)CC1` was tested. Which Inhibition did it give?
The Inhibition was 100%.

With `COC(=O)Cc1ccc(N)c2ccccc12.Cl` as the compound, how does the Inhibition read?
Its Inhibition is 98%.

For `Cc1cccc(Nc2nccc(NCC(O)c3cccc(C(F)(F)F)c3)n2)c1` (stereo not given), which Inhibition is on record?
The Inhibition was 100%.

How did the Inhibition turn out when `COc1cc2nc(SCC(C)C)n(CCCn3ccnc3)c(=N)c2cc1OC` was run?
The Inhibition was 99%.

Which Inhibition does the source give for `COc1cc(C=CC(=O)N2CCN(Cc3cccc(C)c3)CC2)ccc1OCc1c(C)noc1C` here?
Its Inhibition is 86%.

For `Cc1cccc2nc(-c3cccc(-c4cccc(NC(=O)CC5NC(=O)c6ccccc65)c4)c3)[nH]c12` (stereo not given), which Inhibition is on record?
Its Inhibition is 92%.

Which Inhibition does the source give for `COc1ccc(-c2cc(C(=O)Nc3ccc(CCCN(C)Cc4ccc(OC)c(OC)c4)cc3)c3ccccc3n2)cc1` here?
Its Inhibition is 92%.

Which Inhibition does the source give for `COc1ccc(CNCc2ccccc2)cc1-c1ccc(S(=O)(=O)NCCN2CCCC2)cc1.O=C(O)C(F)(F)F` here?
The Inhibition was 96%.

Which Inhibition does the source give for `Cl.N#Cc1ccc2c(c1)CCN(CCC1CCC(NC(=O)Nc3ccncc3)CC1)C2` (stereo not given) here?
The Inhibition was 85%.

`COc1ccc2ncc(F)c([C@@H](O)CN3CCC(NCc4cc5c(cn4)OCCO5)CC3)c2c1.Cl` was tested. Which Inhibition did it give?
The Inhibition was 100%.

Which Inhibition does the source give for `Brc1cccc(Nc2nccc(Nc3ccc(Oc4ccccc4)cc3)n2)c1.Cl` here?
Its Inhibition is 89%.

With `O=C(NCCc1ccccc1)N(Cc1ccccc1-c1cccc(CNCc2ccc3c(c2)OCO3)c1)C1CCN(Cc2ccccc2)CC1.O=C(O)C(F)(F)F` as the compound, how does the Inhibition read?
The Inhibition was 93%.

With `O=C(Nc1ccc(Cl)cc1)c1ccc(CN2CCCN(Cc3ccsc3)CC2)cc1.O=C(O)C(F)(F)F` as the compound, how does the Inhibition read?
Its Inhibition is 88%.

With `CCNc1cc(C)nc(Nc2ccc(NC(=O)c3ccccc3Cl)cc2)n1` as the compound, how does the Inhibition read?
The Inhibition was 100%.

How did the Inhibition turn out when `Clc1ccc(CNc2nc(NCCc3c[nH]cn3)nc(NC3CCCCC3)n2)cc1` was run?
Its Inhibition is 100%.

For `CCOc1ccc2nc3cc(NC(=O)c4ccco4)ccc3c(N)c2c1`, which Inhibition is on record?
The Inhibition was 100%.

With `CCCCn1c(N)c(N(Cc2ccco2)C(=O)C=Cc2cc(OC)c3c(c2)OCCO3)c(O)nc1=O` as the compound, how does the Inhibition read?
The Inhibition was 85%.

How did the Inhibition turn out when `O=C(c1ccccc1NN=C1C(=O)N(c2ccccc2)N=C1c1ccccc1)N1CCOCC1` was run?
Its Inhibition is 97%.

System: Plasmodium falciparum
Assay: GSK_TCMDC: Inhibition of Plasmodium falciparum Dd2 in whole red blood cells, using parasite LDH activity as an index of growth. Test compounds present at 2uM
Type: functional

For `C=CCN(c1ccc(OC)cc1)S(=O)(=O)c1ccc(Cl)c(C(=O)Nc2cccc(C#N)c2)c1`, which Inhibition is on record?
The Inhibition was 73%.

For `O=C(Nc1cccc(-c2cc(-c3c(Cl)cccc3Cl)no2)c1)c1cncc(-c2cccs2)c1`, which Inhibition is on record?
Its Inhibition is 39%.

Which Inhibition does the source give for `COc1ccc(S(=O)(=O)NCCC2CCN(CCCCCNC(=O)C=Cc3ccc(Cl)c(Cl)c3)CC2)cc1` here?
Its Inhibition is 0%.

How did the Inhibition turn out when `Nc1nccc2ccc(-c3ccsc3)cc12.O=C(O)C(F)(F)F` was run?
Its Inhibition is 89%.

Which Inhibition does the source give for `CC(=O)NCC(=O)NC1=NC(=N)N(OCc2ccc3ccccc3c2)C(C)(C)N1` here?
Its Inhibition is 97%.

With `CC(=O)Nc1ccc(OCCCN(Cc2ccccc2C(F)(F)F)c2ccc(C(F)(F)F)c(C#N)c2)c(Cl)c1` as the compound, how does the Inhibition read?
Its Inhibition is 43%.

Which Inhibition does the source give for `COc1cc(-c2ccc(-c3cnc(N)nc3OC)[nH]2)cc(OC)c1OC` here?
Its Inhibition is 54%.

How did the Inhibition turn out when `NC(=O)NC(=O)C=Cc1ccco1` was run?
Its Inhibition is 0%.

For `CCCCCCNC(=O)C1Cc2c([nH]c3ccc(C)cc23)C2(CCN(CCc3ccccc3)CC2)N1` (stereo not given), which Inhibition is on record?
Its Inhibition is 24%.

Which Inhibition does the source give for `CCc1cc(NC2CCN(C)CC2)nc(Nc2ccc(C)cc2)n1` here?
Its Inhibition is 11%.

Which Inhibition does the source give for `CCC(C)Oc1ccc2nc(N)nc(N)c2c1Cl` (stereo not given) here?
Its Inhibition is 0%.

Which Inhibition does the source give for `CN(C)CCN1CCN(Cc2cccc(-c3csc(-c4nc5ccccc5[nH]4)c3)c2)CC1.O=C(O)C(F)(F)F` here?
The Inhibition was 97%.

For `Br.CC1(C)NC(N)=NC(=N)N1OCCCOc1cccc2ccccc12`, which Inhibition is on record?
Its Inhibition is 86%.

`O=[N+]([O-])c1cccc(S(=O)(=O)N2CCN(CC(O)COc3ccc(-c4ccccc4)cc3)CC2)c1` (stereo not given) was tested. Which Inhibition did it give?
Its Inhibition is 32%.

Which Inhibition does the source give for `CC(C)CCN1CCCN(Cc2cccc(NC(=O)c3ccc(-c4ccccc4)cc3)c2)CC1.O=C(O)C(F)(F)F` here?
The Inhibition was 21%.

`CCOC(=O)c1c(C)n(-c2ccccc2)c2ccc(O)cc12` was tested. Which Inhibition did it give?
Its Inhibition is 87%.

`O=C(/C=C/c1ccc(Cl)c(Cl)c1)NC1CCC(CN2CCC(c3nc4ccccc4n3CCCO)CC2)CC1` (stereo not given) was tested. Which Inhibition did it give?
The Inhibition was 28%.

For `Cc1cc(Oc2ccc(-n3ccnc3)cc2)nc(N2CCN(CCCN3CCCC3)CC2)n1.O=C(O)C(F)(F)F`, which Inhibition is on record?
The Inhibition was 7%.

`O=C(O)C(F)(F)F.c1cc(CN2CCC(CCN3CCCCC3)CC2)cc(-c2csc(-c3nc4ccccc4[nH]3)c2)c1` was tested. Which Inhibition did it give?
Its Inhibition is 99%.

How did the Inhibition turn out when `Cc1ccccc1C1CCN(C2CCC(NC(=O)c3ccc(-c4ccccc4)s3)CC2)CC1` (stereo not given) was run?
The Inhibition was 84%.

With `CCn1c(-c2nonc2N)nc2c(-c3cccc(NC(=O)Nc4ccccc4Cl)c3)ncc(OCCCN)c21.O=C(O)C(F)(F)F` as the compound, how does the Inhibition read?
The Inhibition was 74%.

How did the Inhibition turn out when `CCCC(=O)NC(c1ccc(C)cc1)c1ccc2cccnc2c1O` (stereo not given) was run?
The Inhibition was 45%.

`O=C(O)C(F)(F)F.OCCN1CCN(Cc2cccc(-c3ccc(-c4nc5cc(C(F)(F)F)ccc5[nH]4)s3)c2)CC1` was tested. Which Inhibition did it give?
The Inhibition was 98%.

Which Inhibition does the source give for `COC(=O)Cc1ccc(N)c2ccccc12.Cl` here?
The Inhibition was 0%.

How did the Inhibition turn out when `Cc1cccc(Nc2nccc(NCC(O)c3cccc(C(F)(F)F)c3)n2)c1` (stereo not given) was run?
The Inhibition was 94%.

Which Inhibition does the source give for `COc1cc2nc(SCC(C)C)n(CCCn3ccnc3)c(=N)c2cc1OC` here?
The Inhibition was 78%.

`COc1cc(C=CC(=O)N2CCN(Cc3cccc(C)c3)CC2)ccc1OCc1c(C)noc1C` was tested. Which Inhibition did it give?
The Inhibition was 95%.

Which Inhibition does the source give for `Cc1cccc2nc(-c3cccc(-c4cccc(NC(=O)CC5NC(=O)c6ccccc65)c4)c3)[nH]c12` (stereo not given) here?
The Inhibition was 49%.

Which Inhibition does the source give for `COc1ccc(-c2cc(C(=O)Nc3ccc(CCCN(C)Cc4ccc(OC)c(OC)c4)cc3)c3ccccc3n2)cc1` here?
The Inhibition was 47%.

`COc1ccc(CNCc2ccccc2)cc1-c1ccc(S(=O)(=O)NCCN2CCCC2)cc1.O=C(O)C(F)(F)F` was tested. Which Inhibition did it give?
The Inhibition was 39%.

With `Cl.N#Cc1ccc2c(c1)CCN(CCC1CCC(NC(=O)Nc3ccncc3)CC1)C2` (stereo not given) as the compound, how does the Inhibition read?
Its Inhibition is 3%.

Which Inhibition does the source give for `COc1ccc2ncc(F)c([C@@H](O)CN3CCC(NCc4cc5c(cn4)OCCO5)CC3)c2c1.Cl` here?
Its Inhibition is 98%.

How did the Inhibition turn out when `Brc1cccc(Nc2nccc(Nc3ccc(Oc4ccccc4)cc3)n2)c1.Cl` was run?
The Inhibition was 5%.

`O=C(NCCc1ccccc1)N(Cc1ccccc1-c1cccc(CNCc2ccc3c(c2)OCO3)c1)C1CCN(Cc2ccccc2)CC1.O=C(O)C(F)(F)F` was tested. Which Inhibition did it give?
Its Inhibition is 77%.

How did the Inhibition turn out when `O=C(Nc1ccc(Cl)cc1)c1ccc(CN2CCCN(Cc3ccsc3)CC2)cc1.O=C(O)C(F)(F)F` was run?
The Inhibition was 1%.

How did the Inhibition turn out when `CCNc1cc(C)nc(Nc2ccc(NC(=O)c3ccccc3Cl)cc2)n1` was run?
Its Inhibition is 52%.

How did the Inhibition turn out when `Clc1ccc(CNc2nc(NCCc3c[nH]cn3)nc(NC3CCCCC3)n2)cc1` was run?
Its Inhibition is 1%.

With `CCOc1ccc2nc3cc(NC(=O)c4ccco4)ccc3c(N)c2c1` as the compound, how does the Inhibition read?
Its Inhibition is 56%.

For `CCCCn1c(N)c(N(Cc2ccco2)C(=O)C=Cc2cc(OC)c3c(c2)OCCO3)c(O)nc1=O`, which Inhibition is on record?
Its Inhibition is 94%.

For `O=C(c1ccccc1NN=C1C(=O)N(c2ccccc2)N=C1c1ccccc1)N1CCOCC1`, which Inhibition is on record?
Its Inhibition is 2%.
